# Only a selection was taken, and the strongest signals are over-represented in it overall.
# Columns and labels:
# Test in all cases: glycan array binding signal (z-score within array); higher = stronger binding
# Details in all cases: glycan notation: IUPAC condensed, linker removed
# [1] = target: Gal(b1-4)GlcNAc(b1-3)[Fuc(a1-3)GlcNAc(b1-6)]Gal(b1-4)Glc
# Method in brief: (§1)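 The binding signal is a Z-score computed within each array and averaged over linkers. Arrays of the same protein sequence at different concentrations or buffers were also averaged together. Data originate from 3228 arrays in the Consortium for Functional Glycomics database, kept only where the protein sequence was available.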
# Gal(b1-6)Gal = target: Gal(b1-6)Gal
# Method in brief: as §1
# [2] = target: GalNAc(b1-4)GlcNAc(b1-2)Man(a1-3)[GalNAc(b1-4)GlcNAc(b1-2)Man(a1-6)]Man(b1-4)GlcNAc(b1-4)GlcNAc
# Method in brief: as §1
# GalNAc(b1-6)GalNAc = target: GalNAc(b1-6)GalNAc
# Method in brief: as §1
# [3] = target: Glc(a1-6)Glc(a1-6)Glc(a1-6)Glc
# Method in brief: as §1
# [4] = target: GlcNAc(a1-4)Gal(b1-4)GlcNAc(b1-3)Gal(b1-4)[Fuc(a1-3)]GlcNAc(b1-3)Gal(b1-4)[Fuc(a1-3)]GlcNAc
# Method in brief: as §1
# [5] = target: GlcNAc(b1-2)[GlcNAc(b1-4)]Man(a1-3)[GlcNAc(b1-4)][GlcNAc(b1-2)[GlcNAc(b1-6)]Man(a1-6)]Man(b1-4)GlcNAc(b1-4)GlcNAc
# Method in brief: as §1
# [6] = target: GlcNAc(b1-2)[GlcNAc(b1-6)]Man(a1-6)[GlcNAc(b1-2)Man(a1-3)]Man(b1-4)GlcNAc(b1-4)GlcNAc
# Method in brief: as §1
# [7] = target: GlcNAc(b1-3)Gal(b1-4)GlcNAc
# Method in brief: as §1
# [8] = target: GlcNAc(b1-3)Gal(b1-4)GlcNAc(b1-2)[GlcNAc(b1-3)Gal(b1-4)GlcNAc(b1-6)]Man(a1-6)[GlcNAc(b1-3)Gal(b1-4)GlcNAc(b1-2)Man(a1-3)]Man(b1-4)GlcNAc(b1-4)GlcNAc
# Method in brief: as §1
# [9] = target: GlcNAc(b1-3)Gal(b1-4)GlcNAc(b1-3)Gal(b1-4)GlcNAc(b1-3)Gal(b1-4)GlcNAc(b1-3)Gal(b1-4)GlcNAc(b1-2)Man(a1-3)[GlcNAc(b1-3)Gal(b1-4)GlcNAc(b1-3)Gal(b1-4)GlcNAc(b1-3)Gal(b1-4)GlcNAc(b1-3)Gal(b1-4)GlcNAc(b1-2)Man(a1-6)]Man(b1-4)GlcNAc(b1-4)[Fuc(a1-6)]GlcNAc
# Method in brief: as §1
# [10] = target: GlcNAc(b1-4)[GlcNAc(b1-6)]GalNAc
# Method in brief: as §1
# [11] = target: Man(a1-2)Man(a1-3)[Man(a1-2)Man(a1-6)]Man(a1-6)[Man(a1-2)Man(a1-2)Man(a1-3)]Man(b1-4)GlcNAc(b1-4)GlcNAc
# Method in brief: as §1
# Man(a1-3)[Man(a1-6)]Man = target: Man(a1-3)[Man(a1-6)]Man
# Method in brief: as §1
# [12] = target: Man(a1-3)[Man(a1-6)]Man(a1-6)[Man(a1-2)Man(a1-3)]Man(b1-4)GlcNAc(b1-4)GlcNAc
# Method in brief: as §1
# [13] = target: Neu5Ac(a2-3)Gal(b1-3)GalNAc
# Method in brief: as §1
# [14] = target: Neu5Ac(a2-3)Gal(b1-3)GlcNAc(b1-2)Man
# Method in brief: as §1
# [15] = target: Neu5Ac(a2-3)Gal(b1-4)GlcNAc6S
# Method in brief: as §1
# [16] = target: Neu5Ac(a2-3)Gal(b1-4)[Fuc(a1-3)]GlcNAc(b1-3)GalNAc
# Method in brief: as §1
# [17] = target: Neu5Ac(a2-6)Gal(b1-4)GlcNAc(b1-2)[Neu5Ac(a2-6)Gal(b1-4)GlcNAc(b1-6)]Man(a1-6)[Neu5Ac(a2-6)Gal(b1-4)GlcNAc(b1-2)Man(a1-3)][GlcNAc(b1-4)]Man(b1-4)GlcNAc(b1-4)GlcNAc
# Method in brief: as §1
# [18] = target: Neu5Ac(a2-6)Gal(b1-4)GlcNAc(b1-3)Gal(b1-4)GlcNAc(b1-2)Man(a1-3)[Neu5Ac(a2-6)Gal(b1-4)GlcNAc(b1-3)Gal(b1-4)GlcNAc(b1-2)Man(a1-6)]GalNAc
# Method in brief: as §1
# [19] = target: Neu5Ac(a2-6)Gal(b1-4)GlcNAc(b1-3)Gal(b1-4)GlcNAc(b1-3)Gal(b1-4)GlcNAc(b1-2)Man(a1-3)[Neu5Ac(a2-6)Gal(b1-4)GlcNAc(b1-3)Gal(b1-4)GlcNAc(b1-3)Gal(b1-4)GlcNAc(b1-2)Man(a1-6)]GalNAc
# Method in brief: as §1
# [20] = target: Neu5Ac(a2-6)Gal(b1-4)GlcNAc(b1-6)[Gal(b1-3)GlcNAc(b1-3)]Gal(b1-4)Glc
# Method in brief: as §1
# [21] = target: Neu5Ac(a2-6)Gal(b1-4)GlcNAc(b1-6)[Gal(b1-3)]GalNAc
# Method in brief: as §1
# [22] = target: Neu5Gc(a2-3)Gal(b1-3)[Fuc(a1-4)]GlcNAc
# Method in brief: as §1
binder,measurement,setting,value
SP15308F-bth-333-19-333 (Bacteroides thetaiotaomicron) (protein) SCNNEWESEQYVQMVSFKAPVNAQGVTPIYIRYKPEGKVTYQLPLIVSGSTMNSKDLNVHVGLDLDTLDVLNVEHFGSRKELFFKPLENKYYEFPETVQIPAGECTSLLPIDFALKDLDQVDKWVLPLAIQSNDPSHNYQANPRKFYRRAMLRISPFNDYSGQYSATAYKVYFKGNEKEAIVPEYHTSYVIDDKTIFFYAGLIDIDRLDRKYYKIKFEFTEEKIDLQTRKLKISSDNEDINLVVKGQPSYTVEEEMDATRPYLKHIYVTINNLEYEFTDYTSVPGYPLEYVVKGSLTMERKINTQIPDEDQAIEW,glycan array binding signal (z-score),[1],-0.005
same,glycan array binding signal (z-score),Gal(b1-6)Gal,-0.244
same,glycan array binding signal (z-score),[2],1.38
same,glycan array binding signal (z-score),GalNAc(b1-6)GalNAc,2.02
same,glycan array binding signal (z-score),[3],-0.539
same,glycan array binding signal (z-score),[4],2.63
same,glycan array binding signal (z-score),[5],-1.46
same,glycan array binding signal (z-score),[6],-0.327
same,glycan array binding signal (z-score),[7],-0.835
same,glycan array binding signal (z-score),[8],2.85
same,glycan array binding signal (z-score),[9],2.43
same,glycan array binding signal (z-score),[10],0.249
same,glycan array binding signal (z-score),[11],-0.143
same,glycan array binding signal (z-score),Man(a1-3)[Man(a1-6)]Man,-0.694
same,glycan array binding signal (z-score),[12],-0.363
same,glycan array binding signal (z-score),[13],1.83
same,glycan array binding signal (z-score),[14],1.15
same,glycan array binding signal (z-score),[15],1.4
same,glycan array binding signal (z-score),[16],3.76
same,glycan array binding signal (z-score),[17],0.627
same,glycan array binding signal (z-score),[18],3.27
same,glycan array binding signal (z-score),[19],2.6
same,glycan array binding signal (z-score),[20],-0.927
same,glycan array binding signal (z-score),[21],-0.014
same,glycan array binding signal (z-score),[22],0.217

# Reference: the supplement of paper PMC8728848
